In PubChem BioAssay (NCATS):
Several values for one entry are separate records, joined by “and”; a condition that tells them apart may be missing. Equal values may be shown once. Records with an inconclusive call do not appear. A call without a number means that no potency is given here. Activity calls are given as the source filed them. Unless noted, calls follow the shape of the full dose curve.

Assays:
[1] = qHTS for Inhibitors of the Functional Ribonucleoprotein Complex (vRNP) of Lassa (LASV) Arenavirus: LASV Primary Screen - GLuc reporter signal (AID 1347082; calls by dose curve; tested in HEK293 reporter line; also: nearly all actives have a fitted effect of over 60% in size)
[2] = qHTS for Inhibitors of the Functional Ribonucleoprotein Complex (vRNP) of Lassa (LASV) Arenavirus: Viability assay - alamar blue signal for LASV Primary Screen (AID 1347083; calls by dose curve; tested in HEK293 reporter line; also: nearly all actives have a fitted effect of over 80% in size)
[3] = qHTS for Inhibitors of the Functional Ribonucleoprotein Complex (vRNP) of Lymphocytic Choriomeningitis Arenaviruses (LCMV): Viability assay - alamar blue signal for LCMV Primary Screen (AID 1347085; calls by dose curve; tested in HEK293 reporter line; also: nearly all actives have a fitted effect of over 80% in size)
[4] = target: Nucleoprotein (Lymphocytic choriomeningitis virus (strain Armstrong)) (UniProt P09992); experiment: qHTS for Inhibitors of the Functional Ribonucleoprotein Complex (vRNP) of Lymphocytic Choriomeningitis Arenaviruses (LCMV): LCMV Primary Screen - GLuc reporter signal (AID 1347086); also: nearly all actives have a fitted effect of over 70% in size
Potency is read from the fitted curve at half-maximal effect.

Sequence of Nucleoprotein (Lymphocytic choriomeningitis virus (strain Armstrong)) (P09992 whole entry, looked up): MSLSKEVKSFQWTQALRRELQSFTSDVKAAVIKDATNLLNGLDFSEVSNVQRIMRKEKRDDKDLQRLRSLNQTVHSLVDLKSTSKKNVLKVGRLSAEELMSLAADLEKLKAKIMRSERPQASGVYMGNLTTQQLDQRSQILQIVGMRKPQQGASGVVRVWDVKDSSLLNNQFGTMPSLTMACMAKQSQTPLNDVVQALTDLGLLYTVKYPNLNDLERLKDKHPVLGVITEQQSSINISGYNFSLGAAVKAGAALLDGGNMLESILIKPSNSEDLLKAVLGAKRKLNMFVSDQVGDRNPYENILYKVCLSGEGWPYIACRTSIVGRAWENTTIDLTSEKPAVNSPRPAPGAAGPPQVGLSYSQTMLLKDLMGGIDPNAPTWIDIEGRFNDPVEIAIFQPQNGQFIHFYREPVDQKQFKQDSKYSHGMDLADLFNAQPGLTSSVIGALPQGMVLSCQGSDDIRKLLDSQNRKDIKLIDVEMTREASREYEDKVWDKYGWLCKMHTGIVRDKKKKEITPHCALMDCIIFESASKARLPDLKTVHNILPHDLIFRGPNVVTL

Row | SMILES | Potency [1] | Potency [2] | Potency [3] | Potency [4]
1 | C[C@]12CCC(=O)C=C1CC[C@@H]1[C@@H]2[C@@H](O)C[C@@]2(C)[C@H]1CC[C@]2(O)C(=O)CO | inactive | inactive | inactive | inactive
2 | CN1C[C@H](C(=O)N[C@]2(C)O[C@@]3(O)[C@@H]4CCCN4C(=O)[C@H](Cc4ccccc4)N3C2=O)C[C@@H]2c3cccc4[nH]cc(c34)C[C@H]21 | inactive | inactive | inactive | inactive
3 | Cc1cn([C@H]2C[C@H](F)[C@@H](CO)O2)c(=O)[nH]c1=O | inactive | inactive | inactive | inactive
4 | NCCc1cnc[nH]1 | inactive | inactive | inactive | inactive
5 | CCOCCOC(=O)/C=C/c1ccc(OC)cc1 | inactive | inactive | inactive | inactive
6 | O=C(O)CCc1nc(-c2ccccc2)c(-c2ccccc2)o1 | inactive | inactive | inactive | inactive
7 | Nc1ccc(S(=O)(=O)Nc2nccs2)cc1 | inactive | inactive | inactive | inactive
8 | CCCCCCCCCCCCCCCCCCOCC(O)CO (configuration not stated) | inactive | inactive | inactive | inactive
9 | CCCCCCCCCCCCOS(=O)(=O)O | inactive | inactive | inactive | inactive
10 | COc1ccc2cc(C=O)ccc2c1 | inactive | inactive | inactive | inactive
11 | NS(=O)(=O)c1cc2c(cc1Cl)NC(C1CC3C=CC1C3)NS2(=O)=O (configuration not stated) | inactive | inactive | inactive | inactive
12 | CCOC(=O)CN1CCCC1=O | inactive | inactive | inactive | inactive
13 | CCCCCOc1ccccc1/C(=C\SC)n1ccnc1 | inactive | inactive | inactive | inactive
14 | Cc1sccc1Br | inactive | inactive | inactive | inactive
15 | CCCCC1C(=O)N(c2ccccc2)N(c2ccc(O)cc2)C1=O (configuration not stated) | inactive | inactive | inactive | inactive
16 | CCCCNc1ccc(C(=O)OCCN(CC)CC)cc1 | inactive | inactive | inactive | inactive
17 | CCCCCCOC(=O)NC(=N)c1ccc(NCc2nc3cc(C(=O)N(CCC(=O)OCC)c4ccccn4)ccc3n2C)cc1 | inactive | inactive | inactive | inactive

Row | SMILES | Potency [1] | Potency [2] | Potency [3] | Potency [4]
18 | CC1(C)S[C@@H]2[C@H](N=CN3CCCCCC3)C(=O)N2[C@H]1C(=O)O | inactive | inactive | inactive | inactive
19 | O=C(OCC(O)CO)c1ccccc1Nc1ccnc2c(C(F)(F)F)cccc12 (configuration not stated) | inactive | inactive | inactive | inactive
20 | NC(N)=NC(=O)c1nc(Cl)c(N)nc1N | inactive | inactive | inactive | inactive
21 | CO/N=C(/C(=O)N[C@@H]1C(=O)N2C(C(=O)O)=C(Cn3nnc(C)n3)CS[C@H]12)c1csc(N)n1 | inactive | inactive | inactive | inactive
22 | C=Cc1c(C)c2cc3[nH]c(cc4nc(cc5nc(cc1[nH]2)C(C)=C5CCC(=O)O)C(CCC(=O)O)=C4C)c(C)c3C=C | inactive | inactive | inactive | inactive
23 | Cc1c(N)c(=O)n(-c2ccccc2)n1C | inactive | inactive | inactive | inactive
24 | NC(=O)NNc1ccccc1 | inactive | inactive | inactive | inactive
25 | COCCc1ccc(OCC(O)CNC(C)C)cc1 (configuration not stated) | inactive | inactive | inactive | inactive
26 | CCCCCN(CCCCC)C(=O)C(CCC(=O)O)NC(=O)c1ccc(Cl)c(Cl)c1 (configuration not stated) | inactive | inactive | inactive | inactive
27 | Cc1ccc(C(=O)Nc2ccc(S(=O)(=O)O)c3cc(S(=O)(=O)O)cc(S(=O)(=O)O)c23)cc1NC(=O)c1cccc(NC(=O)Nc2cccc(C(=O)Nc3cc(C(=O)Nc4ccc(S(=O)(=O)O)c5cc(S(=O)(=O)O)cc(S(=O)(=O)O)c45)ccc3C)c2)c1 | inactive | inactive | inactive | inactive
28 | CC(C)COCC(CN(Cc1ccccc1)c1ccccc1)N1CCCC1 (configuration not stated) | inactive | inactive | inactive | inactive
29 | CN(C)c1ccc(C(=C2C=CC(=[N+](C)C)C=C2)c2ccc(N(C)C)cc2)cc1 | 1.22 µM (active) | 3.85 µM (active) | 5.62 µM (active) and 3.85 µM (active) | 1.53 µM (active)
30 | CCOC(=O)C(=O)c1csc(NC=O)n1 | inactive | inactive | inactive | inactive
31 | Oc1ccc(O)cc1 | inactive | inactive | inactive | inactive
32 | O=C(c1ccc(F)cc1)C1CCN(CCn2c(=O)[nH]c3ccccc3c2=O)CC1 | inactive | inactive | inactive | inactive
33 | CCCn1cnc2c1c(=O)n(CCCCC(C)=O)c(=O)n2C | inactive | inactive | inactive | inactive
